HT1080 IDH1KD tx – HT-1080 IDH1 knockdown cell toxicity (counter line). hit rate 2% among 360,000. HT-1080 IDH1 knockdown viability, ATP luminescence, 48 h. Potency, µM (top dose mostly 46.1 µM), inactives show at the highest dose activity, negative = toxicity, usual class: cytotoxic. AID 686971;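 note: potency is the fitted concentration of half-maximal effect; 0% = DMSO wells and -100% = cell-free medium wells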
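Luminescent ATP read-out (CellTiter-Glo, 10 min at room temperature) after 48 h compound exposure at 37 °C gave viability of IDH1-knockdown HT-1080 cells. Activity was normalised to DMSO and cell-free wells, then fitted as concentration-response curves.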
TDP1 cell CPT – growth inhibition of DT40 Tdp1-/-;hTDP1 cells with camptothecin (screen for TDP1 inhibitors); AID 686979; hit rate 12% among 420,000; chicken DT40 Tdp1-/-;hTDP1 cells + 20 nM CPT, ATP luminescence, 48 h; Potency, µM (series often up to 46.2 µM), for inactives: top-dose activity change, negative = growth inhibition, most hits filed as inhibitors; note: potency is the fitted concentration of half-maximal effect; nearly all actives have a fitted effect of over 55% in size
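Cell growth measured by CellTiter-Glo luminescence after a minimum 48 h, 37 C compound exposure with 20 nM CPT in Tdp1-knockout DT40 cells stably expressing hTDP1, seeded 400/well; qHTS titration format.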
DT40 TDP1 no CPT – qHTS for Inhibitors of human tyrosyl-DNA phosphodiesterase 1 (TDP1): qHTS in cells in absence of CPT. DT40 Tdp1-/- hTDP1 cells, no CPT, ATP luminescence, 48 h. Potency, µM (highest dose often 46.2 µM), for inactives: top-dose activity change, negative = growth inhibition, most hits filed as inhibitors. hit rate 15% among 420,000; note: potency is the fitted concentration of half-maximal effect; nearly all actives have a fitted effect of over 55% in size
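Growth of hTDP1-complemented DT40 Tdp1-knockout cells is measured by ATP luminescence after at least 48 hr compound exposure at 37 °C, with DMSO substituting for the 20 nM CPT used in the parallel screen.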
IL-1B inflam inh – inhibitors of inflammasome signaling (IL-1 beta secretion). THP-1 LPS/ATP IL-1B secretion, AlphaLISA, 16 h; hits give low values. activity change, % at 57.5 µM. hit rate 4.7% among 360,000. AID 743279; in the data active = activity change below about -50%; inconclusive = mostly about -30% to -49%
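Secreted IL-1B measured by AlphaLISA bead assay after 16 h compound exposure of THP-1 cells; compounds (final up to 57.5 uM) added 1 h before LPS (250 ng/mL) and ATP (1.25 mM) stimulation; lower signal means less secretion.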
HT1080-NT tox – kills 2HG-producing HT-1080-NT fibrosarcoma cells; Potency, µM (series often up to 46.1 µM), for the others: top-dose activity, negative = less viability, hits mostly cytotoxic; HT-1080-NT fibrosarcoma viability, CellTiter-Glo ATP luminescence, 48 h; hit rate 1.6% among 360,000;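 note: NT is the 2HG producing partner of a matched IDH1 knockdown line; potency is the fitted concentration of half-maximal effect; 0% = DMSO-treated cells and -100% = media-only wells without cells; nearly all actives have a fitted effect of over 55% in size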
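HT-1080-NT fibrosarcoma cells (2HG-overproducing), 750 cells/well in RPMI with 5% FBS, dosed after 2 h and incubated 48 h at 37C. CellTiter-Glo luminescence normalized to DMSO and no-cell wells; concentration-response curves fitted and classed.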
Starred values were filed as active, the others as inactive; i = inactive; u = inconclusive; x = no result shown; [ ] = another dose, or the depositor's remark. This is a sample that favours compounds with a hit; in the whole collection about 19% have one here. Unless noted, calls come from the whole dose curve; as a rule, active = well fitted curve in the direction sought with a large enough effect; inconclusive = small, poorly fitted or top-dose-only effect, or another doubt; inactive = no such curve, though single readings can be large; an effect the other way counts as inactive or inconclusive. Unless noted, % is set by controls: 0 for no effect and ±100 for the full control effect.

SMILES | HT1080 IDH1KD tx | TDP1 cell CPT | DT40 TDP1 no CPT | IL-1B inflam inh | HT1080-NT tox
CN(C)c1ccc(/C=C2\C=Cc3ccccc32)c(Cl)c1 | x | u | 12.6µM* | x | x
CCn1c(SCc2ccccc2)nnc1-c1cccs1 | u | 18.4µM* | 6.51µM* | -21.6 | -7.7%
CC(=O)c1c(N2CCN(C)CC2)[nH]c(-c2ccccc2)nc1=S | u | u | 16.4µM* | u | -29.7%
O=C(COC(=O)c1ccc2ccccc2n1)c1ccccc1 | 7.2% | 2.2% | 6.2% | 12.4 | -1.2%
O=C(O)/C=C/C(=O)N1Cc2cc3ccccc3nc2C1 | 3.4% | -0.2% | -5.0% | 11.3 | 7.6%
O=C(NCC(=O)N1CCN(C(c2ccccc2)c2ccccc2)CC1)c1ccccc1F | -0.8% | u | 29.1µM* | -52.4* | -13.6%
COc1ccc(Cn2nnnc2CN(Cc2cc3ccc(C)cc3[nH]c2=O)C2CCCC2)cc1 | u | 9.2µM* | 13µM* | -24.6 | u
CN(C)CC(C)(O)c1ccc2c(c1)CN(C(=O)c1ccc(-n3cccn3)cc1)CCO2 (stereo not drawn) | x | 5.4%[9.04 µM] | -0.4% | x | x
Cc1nc2ncnn2c(N2CCN(S(=O)(=O)c3ccc(Br)cc3)CC2)c1C | 6.7% | u | 4.61µM* | 39.0 | 6.8%
CN1CCN(CC(O)COC(c2ccc(Cl)cc2)c2ccc(Cl)cc2)CC1 (stereo not drawn) | u | u | u | -21.8 | u
CCOc1ccc(S(=O)(=O)Nc2ccc(F)cc2)c(C)c1C | 10µM* | 25.9µM* | 20.6µM* | 12.2 | 5.8%[9.24 µM]
COc1ccc(C2(c3ccc(OC)cc3)NC(=O)N(CC(=O)Nc3ccc(C(=O)N(C)C)cc3)C2=O)cc1 | -4.4% | -26.9% | -7.7% | i | -1.5%
COc1ccc(CN2C(=O)CN(C3CCCCCC3)C(=O)C2c2ccc(OC)c(OC)c2)cc1 (stereo not drawn) | 17.1% | u | -23.7% | -13.7 | 15.6%
O=[N+]([O-])c1ccccc1S(=O)c1ccccc1[N+](=O)[O-] | u | 10.3µM* | 16.4µM* | 218.9 | 20.6µM*
O=C(COc1ccccc1[N+](=O)[O-])Nc1ccc(N2CCN(C(=O)c3cccs3)CC2)cc1 | u | 4.61µM* | 6.51µM* | u | -19.2%
Cc1ccc(CN(c2ccc(C(=O)N3CCc4ccccc4C3)cc2)S(C)(=O)=O)cc1 | -26.6% | u | 14.6µM* | 4.3 | -7.0%
CCCCCCN1C[C@@H](O)[C@H](n2cc(C3CC3)nn2)C[C@@H]1c1ccccc1 | -3.3% | 18.4µM* | 16.4µM* | -11.8 | -10.0%
COc1ccc(/C=N/Nc2nc(N3CCCC3)nc(N3CCCC3)n2)cc1O | -8.8% | -21.6% | u | 10.1 | -7.2%
OCC(O)/C=N/Nc1nc(Nc2ccccc2)nc(Nc2ccccc2)n1 (stereo not drawn) | u | u | u | u | -8.7%
Cc1ccc(NC(=O)c2cc(S(=O)(=O)N3CCOCC3)ccc2Cl)cc1S(=O)(=O)N1CCOCC1 | 6.3% | u | u | 31.2 | -0.7%
COCCOC(=O)c1c(NC(=O)COC(=O)c2ccc(C)o2)sc(C(N)=O)c1C | 4.7% | u | u | 10.1 | -1.0%
COc1ccc(CCN(C)C(=O)CSc2nnc(C3CC3)n2N)cc1OC | -7.3% | -2.4% | -0.9% | 2.7 | -8.7%
COc1cc(/C=C/c2nc3ccccc3c(=O)[nH]2)ccc1O | u | u | 16.4µM* | u | -29.8%
O=C(/C=C/c1ccc([N+](=O)[O-])cc1)OCC(=O)c1ccc[nH]1 | -14.8% | -13.2% | -19.0% | -10.5 | 0.0%
Cc1ccc(Nc2c(-c3c[nH]c4ccccc34)nc3cc(C)ccn23)cc1 | x | 23.1µM* | 23.1µM* | x | x
SMILES | HT1080 IDH1KD tx | TDP1 cell CPT | DT40 TDP1 no CPT | IL-1B inflam inh | HT1080-NT tox
CCCC1COC(Cn2cncn2)(c2ccc(C)cc2)O1 (stereo not drawn) | 10.1% | 23.1µM* | 11.2µM* | 8.7 | 0.0%
CCCn1c(C(O)c2ccc(C)cc2)nc2ccccc21 (stereo not drawn) | -0.2% | u | u | 1.9 | 3.3%
CC12CCCC(O)(C1)C1CC(C)(C)C1CC2 (stereo not drawn) | x | 9.5% | 2.0% | x | x
O=S(=O)(Cc1ccc(Cl)cc1)NCc1cccnc1 | 5.9% | -6.3% | 1.5% | 16.0 | 12.8%
CCn1c(SCc2ccccc2Cl)nc(=O)c2c(C(=O)OC)cc(C3CC3)nc21 | x | 11.6µM* | 16.4µM* | x | x
CC(=O)N/N=C/c1cc(C(C)(C)C)cc(/C=N/NC(C)=O)c1O | u | -29.0% | 25.9µM* | 49.0 | -26.8%
Cc1cccc(CCN2C(Nc3ccccc3)=NC[C@@H]2CC(C)C)c1 | -28.3% | 18.4µM* | 20.6µM* | -54.5* | u
O=C(O)Cn1nc(-c2ccccc2)cc1-c1ccccc1 | 9.9% | 5.6% | 8.2% | 17.2 | 15.3%
O=c1c2cc(-c3ccccc3)sc2ncn1/N=C/c1ccco1 | 9.3% | -2.2% | -15.2% | -19.0 | 14.3%
CC(=O)c1cccc(NS(=O)(=O)c2cc(OCC(N)=O)c(C)cc2Cl)c1 | -8.6% | -14.8% | -12.2% | 73.7 | 3.3%
O=C(NCc1cccs1)c1nc2c(nnn2Cc2ccccc2Cl)c(=O)[nH]1 | 3.26µM* | 4.11µM* | 2.59µM* | 0.0 | 4.61µM*
CN(C)N(Cc1ccccc1)C(=O)C(O)(c1ccccc1)c1ccccc1 | -0.2% | u | 25.9µM* | -5.9 | 0.0%
COc1cc(C(=O)Nc2nc(-c3ccc(C)cc3)cs2)ccc1OCC(=O)N1CCOCC1 | -3.5% | 23.1µM* | 20.6µM* | -10.9 | -19.5%
O=C(c1ccc(Cl)cc1)c1cc([N+](=O)[O-])ccc1N1CCOCC1 | 1.16µM* | 0.731µM* | 0.82µM* | 45.0 | 1.46µM*
C[n+]1cccc(C2C(C#N)=C(N)Oc3c2ccc2ccccc32)c1 (stereo not drawn) | 14.6µM* | u | u | 41.2 | 11.6µM*
CC(C)c1ccc(S(=O)(=O)N2CCN(C(=O)c3cccc(S(=O)(=O)N4CCOCC4)c3)CC2)cc1 | 4.2% | u | u | 32.7 | 1.8%
COc1cc2c(NC3CCN(C)CC3)nc(N3CCCN(C)CC3)nc2cc1OCCOCCN(C)C | x | u | -29.4% | x | x
CCOC(=O)N1CCN(C(=O)c2ccc3nc(N4CCC(C)CC4)sc3c2)CC1 | -17.6% | u | u | u | -12.7%
O=C(N/C=N/OCc1ccc(Cl)cc1Cl)NOCc1ncc(C(F)(F)F)cc1Cl | 25.9µM* | u | 14.6µM* | -14.0 | u
COc1cc(C(O)c2nc3ccccc3s2)cc(OC)c1OC (stereo not drawn) | -10.8% | 4.11µM* | 9.2µM* | 9.4 | -11.5%

Screening results deposited in PubChem BioAssay by National Center for Advancing Translational Sciences (NCATS).
